Measurements published in PubChem BioAssay (NCI).
About 83,000 compounds went through this panel and 20% of them were active in at least one assay; those are over-represented in the sample as a whole.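 Negative percent growth values reflect cell death: -40 means 40% of the cells present at the start died, and -100 means all died.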 Calls of active or inactive are those of the source. The calls were made as follows: active = growth percent below 10; inactive = the rest.

System: HL-60(TB) leukemia
Assay: NCI-60 one-dose screen, 48 h (100 = growth as untreated, 0 = no growth, -100 = all killed)
Conditions: 10 µM unless noted

SMILES | growth
c1ccc(CSc2ncnc3nc[nH]c23)nc1 | 96.4% (inactive)
CC(C)(C)c1nc(-c2ccc(O)c(O)c2)cs1 | -5.29% (active)
CCCCc1ccc(NS(=O)(=O)c2cc3c4c(c2)CCN4C(=O)CC3)cc1 | -23.6% (active)
Oc1c(CN2CCC(N3CCOCC3)CC2)cc(Cc2cc(CN3CCC(N4CCOCC4)CC3)c(O)c3ncccc23)c2cccnc12 | -5.88% (active)
CC(C)(C)c1[nH]nc2c1C(c1cc3ccccc3[nH]c1=O)Nc1cc(C(=O)OCc3ccccc3)ccc1N2 (stereo unspecified) | 54.5% (inactive)
Cc1cc(-c2ccc(N=Nc3c(S(=O)(=O)O)cc4cc(S(=O)(=O)O)cc(N)c4c3O)c(C)c2)ccc1N=Nc1cc(S(=O)(=O)O)c2ccccc2c1O | 98.7% (inactive)
CN(C)Cc1ccc(C(=O)Nc2ccc3ncnc(Nc4ccc(Oc5cccc(F)c5)c(Cl)c4)c3c2)cc1 | -41.7% (active)
Oc1c(CN2CCOCC2)cc(COCc2ccccc2)c2cccnc12 | 0.702% (active)
C/C(=N\NC(=S)N1CCCC1)c1ccccn1 | -13.4% (active)
O=C(/C=C\c1ccc2ccccc2n1)c1cc(Cl)ccc1O | 89.8% (inactive)
O=[N+]([O-])/C(=C/C=C/c1ccccc1)c1ccccc1 | -2.71% (active)
OC(COc1ccccc1Cl)CN1CCN(c2ccc(Cl)cc2)CC1 (stereo unspecified) | 109% (inactive)
CC(=O)OC1Oc2cc(C)c(C)cc2-c2oc(=O)c(-c3ccccc3)cc21 (stereo unspecified) | -39.1% (active)
CCN=c1sc2c(n1NC(=O)c1cc3ccc1CCc1ccc(cc1)CC3)C(=O)c1ccccc1C2=O | -18.3% (active)
CCCCC[C@H]1CC=C2C(=O)C=C[C@@H]2CC=CCCCC(=O)O[C@@H](CCCCC)CC=C2C(=O)C=C[C@@H]2CC=CCCCC(=O)O[C@@H](CCCCC)CC=C2C(=O)C=C[C@@H]2CC=CCCCC(=O)O1 | -32.4% [8.75 µM] (active)
Oc1c(I)cc(I)cc1CNCCN(Cc1ccccn1)Cc1ccccn1 | -31.5% (active)
COc1cc2nnn3c4ncccc4c(N=O)c3c2cc1OC | -31.5% (active)
Cc1ccc(Cc2c(C=O)nc(N)[nH]c2=O)c2ccccc12 | 36.1% (inactive)
COC(=O)c1ccc2[nH]c(O)c(C(=Nc3ccc(N(C)C(=O)CN4CCN(C)CC4)cc3)c3ccc(OC)cc3)c2c1 | -13.8% (active)
O=C(Nc1cc(Nc2ncccc2-c2ncnc3nc[nH]c23)ccc1F)c1cc(C(F)(F)F)cc(C(F)(F)F)c1 | -11.3% (active)
O=C1c2ccc3c4c(ccc(c24)C(=O)N1CCCCO)C(=O)N(CCCCO)C3=O | 7.09% (active)
O=C(NCc1cccnc1)/C(=C\c1ccc(Br)cc1)S(=O)(=O)c1ccccc1 | 17.4% (inactive)
CC1(C)NCCC[C@]2(C)[C@H]3CC(=O)[C@H]4[C@@H]5C[C@](C)(CO)CC[C@]5(C)CC[C@@]4(C)[C@]3(C)CC[C@@H]12 | 102% (inactive)
CCN1C(=O)N(CC)C2C1NN=c1s/c(=C3\C(=O)N(C4CCCC4)c4ccccc43)c(=O)n12 (stereo unspecified) | -44.5% (active)
CC1(c2ccc(Cl)cc2)OC(=O)CC(=O)O1 | 74.7% (inactive)
CC(C)N1C(=O)S/C(=C2/SC(=O)N(C(C)C)C2=O)C1=O | 98.4% (inactive)
